Data reported in PubChem BioAssay AID489018 (Southern Research Specialized Biocontainment Screening …, 2010).
Out of some 2,300 compounds screened, about 350 (15%) were called active. A selection follows. Entries with a potency or affinity are not part of this list. Values without a mark were called inactive. No rule for the calls is given here.

Experiment: HepG2 cell cytotoxicity, dose response, cytotoxicity control for non-replicating M. tuberculosis project (AID 489018);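 also: HepG2 human liver cells; 100% = vehicle-treated cells and 0% = background signal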
Details: series mostly up to 20 µM; viability: at the top concentration

Row | Compound | viability
1 | O=C(CCN1C(=O)S/C(=C\c2ccc(F)cc2)C1=O)Nc1ccc(C(=O)O)c(O)c1 | 102%
2 | FC(F)(Cl)c1nnc2ccc(Cl)nn12 | 78%
3 | Cn1c(SCc2c(F)cccc2Cl)nc2c(c1=O)SCC2 | 92.9%
4 | O=C(Oc1ccccc1)c1cc2ccccc2o1 | 110% [at 5 µM]
5 | COC(=O)c1ccc2c(c1O)C(=O)c1ccccc1C2=O | 102% [at 5 µM]
6 | COc1ccc(-c2[nH]ncc2CN2CCCCCCC2)c(OC)c1 | 97.7%
7 | Cc1noc2ncnc(Sc3ccccc3Cl)c12 | 111%
8 | O=C(N/N=C/c1ccc(Br)s1)c1ccncc1 | 90%
9 | Cc1ccc(/C=N/NC(=O)c2ccncc2)s1 | 107%
10 | O=C(Nc1nccs1)c1ccc2ccccc2c1 | 91.4%
11 | CC(C)(C)c1ccc(-c2nc(C#N)c(NCCCn3ccnc3)o2)cc1 | 101%
12 | O=[N+]([O-])c1ccc(Nc2ccccc2O)c2nonc12 | 98.6%
13 | O=[N+]([O-])c1ccc(Nc2ccccc2)c2nonc12 | 109%
14 | C#CCSc1nnc(-c2ccc(C)cc2)o1 | 93.6%
15 | c1ccc(CNCCC(Cc2ccccc2)c2ccco2)cc1 (stereo not given) | 76.4%
16 | O=C(Nc1ccc(Cl)cc1Cl)c1cccc(N2C(=O)C=CC2=O)c1 | 99.2%
17 | c1ccc2[nH]c(NC3=NCCC3)nc2c1 | 103%
18 | Cc1cccc(OCCCCc2c(C)n[nH]c2C)c1 | 89.6%
19 | O=C(NC(=S)N1CCN(Cc2ccc3c(c2)OCO3)CC1)c1ccc(Cl)cc1 | 83.1%
20 | C/C(=N\Nc1ccc(Cl)cc1)c1ccccn1 | 90.1%

Row | Compound | viability
21 | O=C(COc1ccc(Cl)cc1)NNC(=O)c1ccccn1 | 105%
22 | C/C(=N\NC(=O)CCCNc1ccc(C)cc1)c1ccccn1 | 76.5% [at 5 µM]
23 | C/C(=N\Nc1cccc2cccnc12)c1ccccn1 | 82.3%
24 | COc1cc(/C=N/NC(=O)c2ccccn2)ccc1OC(=O)c1cccs1 | 92.5%
25 | COc1ccccc1/C=C/C=N/NC(=O)c1ccncc1 | 96.1%
26 | COc1ccc(C(=O)Nc2ccccc2C(=O)N/N=C/c2ccco2)cc1 | 83%
27 | O=C(N/N=C/c1ccccn1)c1ccccc1 | 87.5%
28 | COc1ccc(N2C(=O)C(F)(F)C2c2cccc(F)c2)cc1 (stereo not given) | 93.6%
29 | Cc1ccc(-c2nnc(NC(=O)c3ccco3)o2)c(C)c1 | 94.2%
30 | Cc1ccc(S(=O)(=O)/N=C(\CCl)N2CCOCC2)cc1 | 100%
31 | O=C(N/N=C/c1cccc2cccnc12)[C@H]1C[C@@H]1c1ccccc1 | 92.1%
32 | CC(C)c1ccc(/C=N/NC(=O)c2ccccn2)cc1 | 96.6%
33 | O=C(CCc1c[nH]c2ccccc12)Nc1ncccc1O | 99.2%
34 | O=C(Nc1ccc(Br)cc1)c1cc([N+](=O)[O-])cc([N+](=O)[O-])c1 | 96.6%
35 | Nc1ccccc1C#CC(=O)c1ccccc1 | 114%
36 | COC(=O)COc1ccc(-c2ccccc2)cc1C=O | 93.7%
37 | COc1ccc(OCCOC(=O)CCS(=O)(=O)c2ccc(C)cc2)cc1 | 107% [at 5 µM]
38 | CCOC(=O)c1ccsc1NC(=O)CCS(=O)(=O)c1ccccc1 | 101% [at 5 µM]
39 | COc1ccc(-c2cc(C(F)(F)F)nc(S(C)(=O)=O)n2)cc1 | 119% [at 5 µM]
40 | COc1ccc(C(=O)Cn2c(C)nc([N+](=O)[O-])c2Br)cc1 | 89.7%

Row | Compound | viability
41 | Cc1ccc2nc(/N=C(\N)NC(=O)NC3CCCCC3)nc(C)c2c1 | 83.8%
42 | O=C(COc1ccccc1)NC1CCCCC1 | 107%
43 | Cn1cccc1/C=N\NC(=O)C1COc2ccccc2O1 (stereo not given) | 89.8%
44 | O=C(C/C=N\OCc1ccc([N+](=O)[O-])cc1)Nc1ccc(Cl)cc1 | 91.9%
45 | O=C(NCC(c1cccs1)N1CCOCC1)c1cc([N+](=O)[O-])cc([N+](=O)[O-])c1 (stereo not given) | 97.6%
46 | OC(CNCCc1ccc(C(F)(F)F)cc1)COc1cccc2ccccc12 (stereo not given) | 97.7% [at 5 µM]
47 | OC(CNCCc1ccc(C(F)(F)F)cc1)COc1ccc2ccccc2c1 (stereo not given) | 96.9% [at 5 µM]
48 | Cn1ccsc1=NC(=O)c1ccccc1F | 103%
49 | CCc1ccc(C(=O)COC(=O)c2ccc(Cl)nc2)cc1 | 98.2%
50 | Cc1cccc(NC(=O)COc2ccc(Br)cc2)n1 | 107%
51 | Cc1nc([N+](=O)[O-])c(Br)n1CC(=O)c1ccccc1 | 96.7%
52 | c1ccc(-c2nc3ccccn3c2NC2CCCC2)nc1 | 89.2% [at 5 µM]
53 | O=C(N/N=C/C=C/c1ccccc1)c1ccncc1 | 106%
54 | O=C(Nc1ccccn1)c1ccc(C(=O)c2ccccc2)cc1 | 93.6%
55 | CC(C)(C)NCc1cc(Br)ccc1OCc1cccs1 | 70.4%
56 | CC(C)CCCn1c(O)c(/C=C2/C=CC=N2)c(=O)[nH]c1=O | 107%
57 | CC1=C(C)/C(=N\OS(=O)(=O)c2ccccc2)C=CC1=O | 95.9%
58 | CN(CC(=O)Nc1ccc(C#N)cc1)Cc1ccc(Cl)c(Cl)c1 | 106%
59 | Nc1ccc2c(c1)oc1ccccc12 | 113%
60 | Cc1ccccc1-c1cc2c(nn1)-c1ccccc1C2=O | 99.2%
